Experimental data as given in PubChem BioAssay (Tox21).
Inconclusive results are not listed. Entries that show only a call come without a potency. Activity calls are given as the source filed them. Unless noted, calls come from the whole dose curve; as a rule, active = well fitted curve in the direction sought with a large enough effect in the repeat runs; inconclusive = weak or mixed curves; inactive = no such curve, though single readings can be large; an effect the other way counts as inactive or inconclusive.

Columns and labels:
[1] = qHTS assay for small molecules that induce genotoxicity in human embryonic kidney cells expressing luciferase-tagged ATAD5 (AID 651632); note: nearly all actives have a fitted effect of over 15% in size
Procedure, shortened: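 Quantitative HTS in HEK293T expressing luciferase-tagged ATAD5, whose levels rise upon DNA damage. Exposure ran 16 hr at 37C and 5% CO2, with luminescence read 30 min after Amplite addition at room temperature.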

[2] = qHTS assay for small molecule disruptors of the mitochondrial membrane potential - cell viability (AID 720634; calls by dose curve; note: nearly all actives have a fitted effect of over 20% in size; note: potency is the fitted concentration of half-maximal effect)
Procedure, shortened: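 ATP-based luminescent viability readout (CellTiter-Glo, 30 min, room temperature) in HepG2 cells multiplexed with the m-MPI membrane potential dye; compound exposure lasted 1 hr at 37 C.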

[3] = qHTS assay to test for compound auto fluorescence at 590 nm (red) in HepG2 cells (AID 720674)
Procedure, shortened: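 1 hr compound incubation on HepG2 cells, 37 C, 5% CO2; plate read ex 540 nm / em 590 nm; intensities reported as Rose Bengal sodium equivalents.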

[4] = qHTS assay to test for compound auto fluorescence at 535 nm (green) in HepG2 cells (AID 720675); note: potency is the fitted concentration of half-maximal effect
[5] = qHTS assay to test for compound auto fluorescence at 460 nm (blue) in HEK293 cells (AID 720678)
Procedure, shortened: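 Blue-channel (Ex/Em 405/460 nm) intensity measured in HEK293 cultures after overnight compound exposure at 37C; signal expressed relative to triamterene. Cells plated 2,000 per well in 10% dialyzed FBS medium and allowed 4-5 hr to attach.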

[6] = qHTS assay to test for compound auto fluorescence at 590 nm (red) in HEK293 cells (AID 720679)
Procedure, shortened: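 Red-channel autofluorescence (Ex/Em 540/590 nm; Rose Bengal sodium reference) was measured after overnight 37C, 5% CO2 exposure of attached HEK293 cells, 2,000 per well in medium with 10% dialyzed FBS.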

[7] = qHTS assay for small molecules that induce genotoxicity in human embryonic kidney cells expressing luciferase-tagged ATAD5 - cell viability (AID 651634; calls by dose curve; note: nearly all actives have a fitted effect of over 25% in size; note: potency is the fitted concentration of half-maximal effect)
Procedure, shortened: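 After 15.5 hr incubation with compound at 37C, 5% CO2, HEK293T ATAD5-luciferase cells received CellTiter-Fluor reagent; fluorescence intensity was quantified following 30 min at 37C.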

[8] = qHTS assay for small molecule disruptors of the mitochondrial membrane potential (AID 720635); note: potency is the fitted concentration of half-maximal effect
Procedure, shortened: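 Mitochondrial membrane potential tracked with Mito-MPS dye, red aggregates (ex 540/em 590 nm) against green monomers (ex 490/em 535 nm). Compound treatment 1 hr at 37C, dye 30 min in HepG2.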

[9] = qHTS assay for small molecule agonists of the p53 signaling pathway - cell viability (AID 651633; calls by dose curve; note: nearly all actives have a fitted effect of over 30% in size; note: potency is the fitted concentration of half-maximal effect)
Procedure, shortened: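 Viability counter-read: CellTiter-Glo luminescence (30 min, room temperature) in the same p53RE-bla plates. These plates had been exposed to compounds for 16 h at 37 C.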

Compound	Potency [1]	Potency [2]	Potency [3]	Potency [4]	Potency [5]	Potency [6]	Potency [7]	Potency [8]	Potency [9]
CC(C)N=c1cc2n(-c3ccc(Cl)cc3)c3ccccc3nc-2cc1Nc1ccc(Cl)cc1	inactive	inactive	inactive	inactive	inactive	inactive	–	–	–
CN[C@@H]1[C@@H](O)[C@@H](O[C@@H]2[C@@H](O)[C@H](OC3OC(CN)=CCC3N)[C@@H](N)C[C@H]2N)OC[C@]1(C)O (stereo partly specified)	inactive	inactive	inactive	inactive	inactive	inactive	inactive	inactive	–
CCC(=O)OCC(=O)[C@@]1(OC(=O)CC)[C@@H](C)C[C@H]2[C@@H]3CCC4=CC(=O)C=C[C@]4(C)[C@@]3(F)[C@@H](O)C[C@@]21C	inactive	inactive	inactive	inactive	inactive	inactive	–	23.7 µM (active)	–
C#C[C@]1(O)CC[C@H]2[C@@H]3CCC4=CCCC[C@@H]4[C@H]3C(=C)C[C@@]21CC	inactive	inactive	inactive	inactive	inactive	inactive	inactive	21.1 µM (active)	–
CC(C)(C)c1ccc(CN2CCN(C(c3ccccc3)c3ccc(Cl)cc3)CC2)cc1 (stereo unspecified)	inactive	inactive	inactive	inactive	inactive	inactive	–	–	–
C=C1C(=C/C=C2\CCC[C@]3(C)[C@@H]([C@H](C)/C=C/[C@H](C)C(C)C)CC[C@@H]23)C[C@@H](O)C[C@@H]1O	inactive	inactive	inactive	inactive	inactive	inactive	inactive	–	–
COc1ccccc1N1CCN(CCCC(=O)c2ccc(F)cc2)CC1	inactive	inactive	inactive	–	inactive	inactive	inactive	–	–
CC(C)[C@@H](C)/C=C/[C@@H](C)[C@H]1CC[C@H]2/C(=C/C=C3\C[C@@H](O)CC[C@@H]3C)CCC[C@]12C	inactive	inactive	inactive	inactive	inactive	inactive	–	–	–
CCCCCCCCCCCCCCCC(=O)O[C@@H]1CC(C)=C(/C=C/C(C)=C/C=C/C(C)=C/C=C/C=C(C)/C=C/C=C(C)/C=C/C2=C(C)C[C@@H](OC(=O)CCCCCCCCCCCCCCC)CC2(C)C)C(C)(C)C1	inactive	inactive	inactive	inactive	inactive	inactive	inactive	inactive	–
CN1CCN(C2=Nc3ccccc3Cc3ccccc32)CC1	inactive	inactive	inactive	inactive	inactive	inactive	inactive	–	–
CCN(CC)CCOc1ccc(-c2nc3cc(Cl)ccc3s2)cc1	inactive	inactive	inactive	inactive	inactive	inactive	inactive	–	–
CCC(=O)NCCC1CCc2ccc3c(c21)CCO3 (stereo unspecified)	inactive	inactive	inactive	inactive	inactive	inactive	inactive	–	–
CCC(=O)Oc1ccc2c(c1)CC[C@@H]1[C@@H]2CC[C@]2(C)[C@@H](OC(=O)CC)CC[C@@H]12	inactive	inactive	inactive	inactive	inactive	inactive	inactive	inactive	–
NCCC(=O)[N-][C@@H](Cc1cnc[nH]1)C(=O)O.[Zn]	inactive	–	inactive	inactive	inactive	inactive	inactive	inactive	–
CCc1ccc2c(c1)N(CC(C)CN(C)C)c1ccccc1S2 (stereo unspecified)	inactive	–	inactive	inactive	inactive	inactive	33.5 µM (active)	–	–
CC(C)(C)NC(=O)[C@H]1CC[C@H]2[C@@H]3CC=C4C=C(C(=O)O)CC[C@]4(C)[C@H]3CC[C@]12C	inactive	inactive	inactive	inactive	inactive	inactive	inactive	–	–
CCC(=O)NS(=O)(=O)c1ccc(-c2c(-c3ccccc3)noc2C)cc1	inactive	inactive	inactive	–	inactive	inactive	inactive	–	–
CCOC(=O)[C@H](CS)NCCN[C@@H](CS)C(=O)OCC	inactive	inactive	inactive	–	inactive	inactive	inactive	inactive	–

Compound	Potency [1]	Potency [2]	Potency [3]	Potency [4]	Potency [5]	Potency [6]	Potency [7]	Potency [8]	Potency [9]
O=C1NCCN1c1ncc([N+](=O)[O-])s1	inactive	inactive	inactive	inactive	inactive	inactive	inactive	–	–
CCCCCCCC(=O)CC[C@@H]1[C@@H](C/C=C\CCCC(=O)OC(C)C)[C@@H](O)C[C@H]1O	inactive	26.6 µM (active)	inactive	inactive	inactive	inactive	–	26.6 µM (active)	–
Cc1ccc(S(=O)(=O)NC(=O)N[C@@H](C)Cc2ccccc2)cc1	inactive	inactive	inactive	–	inactive	inactive	inactive	inactive	–
CC(=O)Oc1cc(C)c(OC(C)=O)c2ccccc12	inactive	inactive	inactive	inactive	inactive	inactive	inactive	–	–
Clc1ccc(COC(Cn2ccnc2)c2ccc(Cl)cc2Cl)c(Cl)c1 (stereo unspecified)	inactive	inactive	inactive	inactive	inactive	inactive	inactive	–	–
CCCCCCCCCCCCCCCC(=O)OC[C@@H](O)[C@H]1OC[C@H](O)[C@H]1O	–	inactive	inactive	inactive	inactive	inactive	–	inactive	inactive
Cc1cc2nc3c(=O)[nH]c(=O)nc-3n(C[C@H](O)[C@H](O)[C@H](O)COP(=O)(O)OP(=O)(O)OC[C@H]3O[C@@H](n4cnc5c(N)ncnc54)[C@H](O)[C@@H]3O)c2cc1C	–	inactive	inactive	14.1 µM (active)	inactive	inactive	–	–	inactive
CO[C@@H]1[C@@H](O[C@@H]2O[C@H](C)[C@@H](O[C@H]3C[C@@](C)(O)[C@@H](OC(=O)CC(C)C)[C@H](C)O3)[C@H](N(C)C)[C@H]2O)[C@@H](CC=O)C[C@@H](C)C(=O)/C=C/C2OC2C[C@@H](C)OC(=O)C[C@H]1OC(C)=O (stereo partly specified)	–	inactive	inactive	inactive	inactive	inactive	–	–	inactive
CCCCC(C)(O)C/C=C/[C@H]1[C@H](O)CC(=O)[C@@H]1CCCCCCC(=O)OC (stereo partly specified)	–	inactive	inactive	inactive	inactive	inactive	inactive	–	inactive
CCOC(=O)C1=C(COCCN)NC(C)=C(C(=O)OC)C1c1ccccc1Cl (stereo unspecified)	–	inactive	inactive	inactive	inactive	–	inactive	–	–
Nc1nc(=O)n([C@@H]2CS[C@H](CO)O2)cc1F	–	inactive	inactive	inactive	inactive	inactive	inactive	inactive	inactive
CC[C@@]1(O)C[C@H](O[C@H]2C[C@H](N(C)C)[C@H](O[C@H]3C[C@H](O)[C@H](O[C@H]4CCC(=O)[C@H](C)O4)[C@H](C)O3)[C@H](C)O2)c2c(cc3c(c2O)C(=O)c2c(O)cccc2C3=O)[C@H]1C(=O)OC	–	inactive	inactive	–	inactive	inactive	15 µM (active)	1.68 µM (active)	inactive
CN(C)CC/C=C1/c2ccccc2CSc2ccccc21	–	inactive	inactive	inactive	inactive	inactive	inactive	–	inactive
C=C1C(=O)O[C@H]2[C@H]1CC/C(C)=C\CC[C@@]1(C)O[C@@H]21	–	inactive	inactive	inactive	inactive	inactive	–	–	29.8 µM (active)
CCCCC(=O)N(Cc1ccc(-c2ccccc2-c2nn[nH]n2)cc1)[C@@H](C(=O)O)C(C)C	–	–	inactive	inactive	inactive	inactive	inactive	–	inactive
NC(=O)OC[C@@H]1[C@H](NC(=O)/C(=N\OCC(=O)O)c2csc(N)n2)C(=O)N1S(=O)(=O)O	–	inactive	inactive	inactive	inactive	inactive	–	inactive	inactive
CCCC1([C@H](O)C/C=C/[C@H]2[C@H](O)CC(=O)[C@@H]2CCCCCCC(=O)OC)CCC1	–	–	inactive	inactive	inactive	inactive	–	–	29.8 µM (active)
